Shown are actives, neighbours in structure and some others; about 12% of the full set was active somewhere.
G9a inh – blocks human histone lysine methyltransferase G9a. Potency, µM (top dose mostly 102 µM), actives largely listed as inhibitors. AID 504332. actives 8.8% (n = 350,000). Q96KQ7. G9a H3K9 monomethylation, AlphaScreen, 2 h; note: nearly all actives have a fitted effect of over 75% in size
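G9a (20 nM) was preincubated 15 min with compound, then reacted 2 h at room temperature with 500 nM biotin-H3K9 peptide and 20 µM SAM. Monomethyl-H3K9 detected by AlphaScreen using anti-H3K9me1 antibody.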
PI5P4Ka inh – PI5P4K alpha (human) kinase inhibition; P48426; PI5P4Kalpha enzyme, ADP-Glo luminescence, 60 min; hits give low values; max response, %; actives 1.2% (n = 330,000); active = max response of -50% or lower; inconclusive = between -30% and -50%; inactive = -30% or higher; note: value at the top dose of about 77 µM
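Single end-point luminescence (ADP-Glo) quantified ADP from PI5P4Kalpha turnover; ATP 5 microM final, 1 h at RT, 0.1% CHAPS and 0.28 mM EGTA in HEPES pH 7.4.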
HP1b chromo inh – blocks HP1-beta chromodomain binding to methylated histone tails. AlphaScreen HP1-beta / biotin-H3K9me3 peptide binding. Potency, µM (top dose mostly 114 µM), hits mostly inhibitors. actives 0.56% (n = 390,000). AID 540317; note: nearly all actives have a fitted effect of over 70% in size
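AlphaScreen: HP1-beta (50 nM) preformed 30 min with biotin-H3(1-18)K9me3 peptide (50 nM) in PBS pH 7.4, 0.01% Tween-20. Compound added for 30 min at RT, then streptavidin donor/nickel chelate acceptor beads (10 ug/mL) for 30 min.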
PLK1 PBD inh – PLK1 (human) polo-box domain binding inhibition; P53350; Plk1 PBD binding of FITC phosphopeptide, fluorescence polarization; Potency, µM, most hits filed as inhibitors; actives 2.8% (n = 360,000); note: series mostly up to about 57 µM; nearly all actives have a fitted effect of over 65% in size
Target sequence (P53350 whole entry, looked up, the tested form may be a part): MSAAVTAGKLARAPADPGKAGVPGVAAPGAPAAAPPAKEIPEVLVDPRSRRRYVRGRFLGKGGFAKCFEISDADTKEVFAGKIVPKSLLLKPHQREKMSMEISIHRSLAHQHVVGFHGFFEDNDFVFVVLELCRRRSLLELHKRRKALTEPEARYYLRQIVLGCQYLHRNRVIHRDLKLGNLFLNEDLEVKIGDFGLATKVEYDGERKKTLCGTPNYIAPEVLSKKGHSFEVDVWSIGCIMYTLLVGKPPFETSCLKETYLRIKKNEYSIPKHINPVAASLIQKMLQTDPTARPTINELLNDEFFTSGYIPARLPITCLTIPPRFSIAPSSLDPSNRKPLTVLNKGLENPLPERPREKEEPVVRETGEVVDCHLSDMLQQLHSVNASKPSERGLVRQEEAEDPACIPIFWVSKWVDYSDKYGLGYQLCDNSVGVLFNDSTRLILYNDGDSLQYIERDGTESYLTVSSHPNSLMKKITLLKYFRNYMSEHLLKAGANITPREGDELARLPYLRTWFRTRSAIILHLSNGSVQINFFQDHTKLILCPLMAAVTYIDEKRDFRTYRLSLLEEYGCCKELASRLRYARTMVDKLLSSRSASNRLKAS
BAZ2B inh – inhibitors of human BAZ2B bromodomain. Q9UIF8. AlphaScreen BAZ2B-H3K14Ac peptide displacement. Potency, µM (titrated, usually from 114 µM), usual class: inhibitors. actives 4.4% (n = 360,000). AID 504333; note: nearly all actives have a fitted effect of over 60% in size
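Compounds, titrated to a top concentration of 110 uM, were incubated 30 min at room temperature with preformed BAZ2B/acetyl-K14 H3 peptide complex (50 nM each). Proximity signal was measured by AlphaScreen after 20 min with beads.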
JMJD2A Tudor – inhibitors of human JMJD2A Tudor domain. O75164. AlphaScreen JMJD2A-Tudor / H3K4me3 peptide binding. Potency, µM (doses to about 114 µM), most hits filed as inhibitors. actives 4.4% (n = 390,000); note: nearly all actives have a fitted effect of over 50% in size
Each line names hits and unclear results; the compound was inactive in the other large screens. Unless noted, calls come from the whole dose curve; as a rule, active = well fitted curve in the direction sought with a large enough effect; inconclusive = small, poorly fitted or top-dose-only effect, or another doubt; inactive = no such curve, though single readings can be large; an effect the other way counts as inactive or inconclusive.

CCCCCCCCCCCC(=O)NC(Cc1ccc(OC)c([N+](=O)[O-])c1)C(=O)O (stereo not drawn)	G9a inh 28.2µM, PLK1 PBD inh inconclusive
CC(=O)O[C@]1(C(C)=O)CC[C@H]2C3C=C(Cl)C4=CC(=O)[C@@H]5C[C@H]5[C@]4(C)C3CC[C@@]21C (stereo partly drawn)	none (no result: PI5P4Ka inh, HP1b chromo inh, PLK1 PBD inh, BAZ2B inh, JMJD2A Tudor)
O=C(c1cnc2nc3ccccc3n2c1)c1cc(F)ccc1O	PI5P4Ka inh inconclusive (no result: G9a inh)
CCOc1ccccc1-n1nnc(S(=O)(=O)c2ccc(C)cc2)c1N	none (no result: PI5P4Ka inh, PLK1 PBD inh)
O=C(N[C@@H](Cc1ccccc1)C(=O)O)c1cccnc1	G9a inh 50µM
CCOc1ccc(CCNC(=O)Cn2nc(-c3ccc(C)cc3)ccc2=O)cc1OCC	none (no result: PI5P4Ka inh, PLK1 PBD inh)
CCn1cc(S(=O)(=O)Nc2cc(C)ccc2F)cn1	none
CSc1ccc(-c2sc(Nc3cccc4ccccc34)n[n+]2-c2ccccc2)cc1	PLK1 PBD inh inconclusive, BAZ2B inh 18µM, JMJD2A Tudor 79µM (no result: G9a inh)
CCOc1ccc(CN2CCNC(=O)C2CC(=O)O)cc1 (stereo not drawn)	none
Cc1ccc(NCC(=O)c2ccc([N+](=O)[O-])cc2)cc1	G9a inh 8.9µM, HP1b chromo inh inconclusive, BAZ2B inh inconclusive, JMJD2A Tudor inconclusive
O=C(Oc1c(CN2CCOCC2)cc(Cl)c2cccnc12)c1ccccc1F	BAZ2B inh 3.5µM, JMJD2A Tudor 25µM
CCOC(=O)c1c(C)oc2nc(C)nc(NCCc3ccc(OCC)c(OCC)c3)c12	none (no result: PI5P4Ka inh, PLK1 PBD inh)
CCn1c(CNS(=O)(=O)c2ccc(Br)cc2)n[nH]c1=S	G9a inh 35.5µM, JMJD2A Tudor 22.4µM
Cc1cccc(OCC(=O)N/N=C2/SCC(=O)N2Cc2ccco2)c1	PLK1 PBD inh 10.6µM
CCC1CCCCN1S(=O)(=O)c1ccc(C(=O)N(CCCN(C)C)c2nc3cc4c(cc3s2)OCO4)cc1 (stereo not drawn)	G9a inh 56.2µM, BAZ2B inh inconclusive, JMJD2A Tudor inconclusive
Cc1nn(S(=O)(=O)c2ccc(C(C)C)cc2)c(C)c1S(=O)(=O)N1CCCCCC1	none (no result: PI5P4Ka inh, PLK1 PBD inh)
CCc1sc(NC(=O)COC)nc1-c1ccccc1	G9a inh 35µM, PLK1 PBD inh 18µM
O=[N+]([O-])c1ccc(NCCCO)c(S(=O)(=O)N2CCOCC2)c1	none
CCOC(=O)c1ccc(NC(=O)c2noc3c2CCCC3)cc1	none (no result: PI5P4Ka inh, PLK1 PBD inh)
CCN(CC)C(=O)c1sc2c(c1C)c(=O)n(-c1ccc(Cl)c(Cl)c1)c(=O)n2CC(=O)Nc1cccc(OC)c1	none (no result: PI5P4Ka inh, PLK1 PBD inh)
CCCCn1c(N)c(N(CCOC)C(=O)c2cc3c(s2)CCCCC3)c(=O)[nH]c1=O	none
CCc1ccccc1OCC(=O)Nc1ccc(N2CCCC2)cc1C	G9a inh 3.16µM, BAZ2B inh inconclusive, JMJD2A Tudor inconclusive
Cc1cc2c(c(=O)o1)C1O[C@](CCCCN3C(=O)c4ccccc4C3=O)(Cc3cc(C#N)ccc31)O2	none (no result: G9a inh, PI5P4Ka inh, HP1b chromo inh, PLK1 PBD inh, JMJD2A Tudor)
O=C1C(=O)N(CCN2CCOCC2)C(c2ccc([N+](=O)[O-])cc2)/C1=C(/O)c1ccc2c(c1)OCO2 (stereo not drawn)	PLK1 PBD inh inconclusive, JMJD2A Tudor 25.1µM (no result: G9a inh)
CN(C)CCNC(=O)c1ccc2c(c1)NC(=O)c1ccccc1S2	G9a inh 45µM
Cc1ccc(C(C(=O)NC(C)(C)C)N(CC2CCCO2)C(=O)Cn2nnc(-c3ccc(C)o3)n2)cc1 (stereo not drawn)	G9a inh 45µM (no result: PI5P4Ka inh)
Cc1ccc(-c2nnn(CC(=O)N(CCO)C(C(=O)NC3CCCCC3)c3ccncc3)n2)o1 (stereo not drawn)	G9a inh 45µM, HP1b chromo inh inconclusive, PLK1 PBD inh 34µM
Cc1cccc(NCC(=O)NNC(=S)Nc2ccccc2)c1	G9a inh 32µM, JMJD2A Tudor inconclusive
Brc1cccc(/C=N/Nc2nc(N3CCCCC3)nc(N3CCCCC3)n2)c1	none (no result: PI5P4Ka inh, HP1b chromo inh, PLK1 PBD inh, JMJD2A Tudor)
COc1ccc(OC)c2sc(N3CCN(C(=O)c4ccc5c(c4)CCCC5)CC3)nc12	G9a inh inconclusive, HP1b chromo inh inconclusive, BAZ2B inh 40µM, JMJD2A Tudor inconclusive (no result: PI5P4Ka inh, PLK1 PBD inh)
CCN(Cc1ccccc1)C(=O)C(CC(C)C)NS(=O)(=O)c1ccc2c(c1)CCN2C(C)=O (stereo not drawn)	none (no result: PI5P4Ka inh, PLK1 PBD inh, BAZ2B inh)
CCN(CC)CCNC(=O)c1ccc2c(c1)NC(=O)c1ccccc1S2	G9a inh 45µM
CCOC(=O)c1[nH]c(C)c(CCC(=O)Nc2ccc(C(C)=O)cc2)c1C	none (no result: PI5P4Ka inh, PLK1 PBD inh)
CSc1ccc(-c2sc(Nc3ccccc3)n[n+]2-c2ccccc2)cc1	G9a inh 35µM, PI5P4Ka inh -53, PLK1 PBD inh 24µM, BAZ2B inh 45µM, JMJD2A Tudor 56µM
COc1cccc(/C=C/C(=O)OCC(=O)NCC2CCCCC2)c1OC	none
Cc1ccc(C(=O)N(Cc2ccc(N(C)C)cc2)CC2CCCO2)cc1 (stereo not drawn)	G9a inh 13µM, BAZ2B inh 35µM, JMJD2A Tudor inconclusive (no result: PI5P4Ka inh, PLK1 PBD inh)
Nn1c(SCC(=O)N2CCCC2)nnc1-c1cccs1	none (no result: G9a inh, HP1b chromo inh, BAZ2B inh, JMJD2A Tudor)
CC1CCCC/C1=N\NC(=S)Nc1ccccc1 (stereo not drawn)	G9a inh 31.6µM, BAZ2B inh inconclusive, JMJD2A Tudor inconclusive
O=C(Nc1cccnc1)c1ccc(N2CCOCC2)c([N+](=O)[O-])c1	none
CCCCN=C(NNc1ccc(Br)cc1)C(=O)OCC	G9a inh 11.2µM, BAZ2B inh inconclusive, JMJD2A Tudor inconclusive
COc1cc(OC)cc(C(=O)N2CC(=O)Nc3ccccc32)c1	none
S=C(c1ccc(-c2ccc(Br)cc2)o1)N1CCCCC1	G9a inh 79µM, JMJD2A Tudor inconclusive
Cc1ccc(NC(=S)N=Nc2c(O)[nH]c3ccccc23)cc1	none (no result: BAZ2B inh)
N#Cc1ccc(CN2CC3(CCN(C(=O)c4cc(C(F)(F)F)cc(C(F)(F)F)c4)CC3)C2)cc1	none (no result: PI5P4Ka inh, HP1b chromo inh, PLK1 PBD inh, BAZ2B inh, JMJD2A Tudor)
CCc1ccc(S(=O)(=O)ON2C(=O)c3ccccc3C2=O)cc1	G9a inh inconclusive, HP1b chromo inh 35µM, PLK1 PBD inh 8.4µM, BAZ2B inh inconclusive, JMJD2A Tudor 50µM
Cc1ccc2cc(C(c3nnnn3C3CCCC3)N(Cc3cccnc3)Cc3ccco3)c(=O)[nH]c2c1 (stereo not drawn)	G9a inh 20µM, JMJD2A Tudor inconclusive (no result: PI5P4Ka inh)
COc1cc(SSc2cc(OC)cc([N+](=O)[O-])c2N)c(N)c([N+](=O)[O-])c1	G9a inh 0.45µM, PI5P4Ka inh -93, HP1b chromo inh inconclusive, PLK1 PBD inh 0.67µM, BAZ2B inh 8.9µM, JMJD2A Tudor 1.4µM
C=CCNC(=O)C1CC(=O)N(c2ccc(OCC(=O)Nc3ccc(C)cc3)cc2)C1 (stereo not drawn)	G9a inh inconclusive
Cc1ccc(NC(=O)Cn2nnc(C(=O)NCCc3ccccc3)c2N)c(C)c1	PLK1 PBD inh 6µM, BAZ2B inh inconclusive, JMJD2A Tudor 11µM
CCc1ccc(-n2nc(C)c3c(C)cc(=O)n(CC(=O)Nc4cc(C)ccc4C)c32)cc1	G9a inh inconclusive (no result: PI5P4Ka inh, PLK1 PBD inh)

Source: PubChem (National Center for Advancing Translational Sciences (NCATS))
